# According to the supplement of paper PMC8728848:
# This is one part of a sample in which the strongest signals are shown more often than they occur.
# B1: SP15308B-bot-339-22-339 (Bacteroides ovatus) (protein)
# chain: NEWEDEQYEQYVSFKAPIASGSDGVTTIYVRYKDNGKVTYQLPIIVSGSTVNSQDRDIHIAVDKDTLKTLNIERFSLYRPELWYTEMEEDKYEFPETVHIPAGSCVELLNIDFNLQDIDMLEKWVLPLTIVDDGSYAYQSHPRKNYAKALLKVVPFNNYSGSYTASSMKVYTYINGKPDTNARTTDKRTGYVVDNNSIFFYAGLINEDMDKDMRKKYKINVHFKEDGTLDMKQDDPSNEMEFELIGTPTYSSTSVMDATRPYLERRYVQIMFEYDFQDFTYGGSGTEVIPIKYRVAGSMTLLRNINTQIPDEDQQIEW
# Legend:
# Assay in all cases: glycan array binding signal (z-score within array); higher = stronger binding
# Conditions in all cases: glycan notation: IUPAC condensed, linker removed
# [1] = target: Fuc(a1-2)Gal(b1-4)[Fuc(a1-3)]GlcNAc(b1-3)Gal(b1-4)[Fuc(a1-3)]GlcNAc
# Summary of the method: (§1)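 Negative Z-scores can be read as non-binding. The Z-score is calculated within each array and then averaged across arrays of one protein sequence at different concentrations or buffers and across linkers. Arrays, 3228 in all, were curated from the Consortium for Functional Glycomics database and kept only where the protein sequence was available.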
# [2] = target: Fuc(a1-2)[Gal(a1-3)]Gal(b1-3)GalNAc(b1-3)Gal(a1-4)Gal(b1-4)Glc
# Summary of the method: as §1
# [3] = target: Fuc(a1-2)[Gal(a1-3)]Gal(b1-4)GlcNAc(b1-2)Man(a1-3)[Fuc(a1-2)[Gal(a1-3)]Gal(b1-4)GlcNAc(b1-2)Man(a1-6)]Man(b1-4)GlcNAc(b1-4)[Fuc(a1-6)]GlcNAc
# Summary of the method: as §1
# [4] = target: Fuc(a1-2)[Gal(a1-3)]Gal(b1-4)GlcNAc(b1-3)GalNAc
# Summary of the method: as §1
# [5] = target: Fuc(a1-2)[GalNAc(a1-3)]Gal(b1-3)GlcNAc(b1-2)Man(a1-3)[Fuc(a1-2)[GalNAc(a1-3)]Gal(b1-3)GlcNAc(b1-2)Man(a1-6)]Man(b1-4)GlcNAc(b1-4)[Fuc(a1-6)]GlcNAc
# Summary of the method: as §1
# [6] = target: Fuc(a1-2)[GalNAc(a1-3)]Gal(b1-4)GlcNAc(b1-2)Man(a1-3)[Fuc(a1-2)[GalNAc(a1-3)]Gal(b1-4)GlcNAc(b1-2)Man(a1-6)]Man(b1-4)GlcNAc(b1-4)[Fuc(a1-6)]GlcNAc
# Summary of the method: as §1
# [7] = target: Fuc(a1-2)[GalNAc(b1-3)]Gal
# Summary of the method: as §1
# Fuc(a1-4)GlcNAc = target: Fuc(a1-4)GlcNAc
# Summary of the method: as §1
# Gal(a1-3)Gal = target: Gal(a1-3)Gal
# Summary of the method: as §1
# [8] = target: Gal(a1-3)Gal(b1-4)GlcNAc(b1-2)Man(a1-3)[Gal(a1-3)Gal(b1-4)GlcNAc(b1-2)Man(a1-6)]Man(b1-4)GlcNAc(b1-4)GlcNAc
# Summary of the method: as §1
# [9] = target: Gal(b1-3)GlcNAc(b1-3)Gal(b1-4)GlcNAc(b1-6)[Gal(b1-3)GlcNAc(b1-3)]Gal(b1-4)Glc
# Summary of the method: as §1
# [10] = target: Gal(b1-3)GlcNAc(b1-3)Gal(b1-4)[Fuc(a1-3)]GlcNAc
# Summary of the method: as §1
# [11] = target: Gal(b1-3)[Fuc(a1-4)]GlcNAc
# Summary of the method: as §1
# [12] = target: Gal(b1-4)GlcNAc(b1-2)Man(a1-3)[Gal(b1-4)GlcNAc(b1-2)Man(a1-6)]Man(b1-4)GlcNAc(b1-4)GlcNAc
# Summary of the method: as §1
# [13] = target: Gal(b1-4)GlcNAc(b1-3)Gal(b1-4)GlcNAc(b1-2)Man(a1-3)[Gal(b1-4)GlcNAc(b1-3)Gal(b1-4)GlcNAc(b1-2)Man(a1-6)]Man(b1-4)GlcNAc(b1-4)GlcNAc
# Summary of the method: as §1
# [14] = target: Gal(b1-4)GlcNAc(b1-3)Gal(b1-4)GlcNAc(b1-2)Man(a1-3)[Gal(b1-4)GlcNAc(b1-3)Gal(b1-4)GlcNAc(b1-2)Man(a1-6)]Man(b1-4)GlcNAc(b1-4)[Fuc(a1-6)]GlcNAc
# Summary of the method: as §1
# [15] = target: Gal(b1-4)GlcNAc(b1-3)Gal(b1-4)GlcNAc(b1-3)Gal(b1-4)GlcNAc(b1-2)[Gal(b1-4)GlcNAc(b1-3)Gal(b1-4)GlcNAc(b1-3)Gal(b1-4)GlcNAc(b1-6)]Man(a1-6)[Gal(b1-4)GlcNAc(b1-3)Gal(b1-4)GlcNAc(b1-3)Gal(b1-4)GlcNAc(b1-2)Man(a1-3)]Man(b1-4)GlcNAc(b1-4)[Fuc(a1-6)]GlcNAc
# Summary of the method: as §1
# [16] = target: Gal(b1-4)GlcNAc(b1-3)Gal(b1-4)GlcNAc(b1-3)Gal(b1-4)GlcNAc(b1-3)Gal(b1-4)GlcNAc(b1-2)Man(a1-3)[Gal(b1-4)GlcNAc(b1-3)Gal(b1-4)GlcNAc(b1-3)Gal(b1-4)GlcNAc(b1-3)Gal(b1-4)GlcNAc(b1-2)Man(a1-6)]Man(b1-4)GlcNAc(b1-4)[Fuc(a1-6)]GlcNAc
# Summary of the method: as §1
# [17] = target: Gal(b1-4)GlcNAc(b1-3)Gal(b1-4)GlcNAc(b1-3)Gal(b1-4)GlcNAc(b1-3)Gal(b1-4)GlcNAc(b1-3)Gal(b1-4)GlcNAc(b1-2)Man(a1-3)[Gal(b1-4)GlcNAc(b1-3)Gal(b1-4)GlcNAc(b1-3)Gal(b1-4)GlcNAc(b1-3)Gal(b1-4)GlcNAc(b1-3)Gal(b1-4)GlcNAc(b1-2)Man(a1-6)]Man(b1-4)GlcNAc(b1-4)GlcNAc
# Summary of the method: as §1
# [18] = target: Gal(b1-4)GlcNAc(b1-3)Gal(b1-4)GlcNAc(b1-3)Gal(b1-4)GlcNAc(b1-3)Gal(b1-4)GlcNAc(b1-3)Gal(b1-4)GlcNAc(b1-2)Man(a1-3)[Gal(b1-4)GlcNAc(b1-3)Gal(b1-4)GlcNAc(b1-3)Gal(b1-4)GlcNAc(b1-3)Gal(b1-4)GlcNAc(b1-3)Gal(b1-4)GlcNAc(b1-2)Man(a1-6)]Man(b1-4)GlcNAc(b1-4)[Fuc(a1-6)]GlcNAc
# Summary of the method: as §1
# [19] = target: Gal(b1-4)GlcNAc(b1-3)Gal(b1-4)GlcNAc(b1-3)Gal(b1-4)GlcNAc(b1-3)Gal(b1-4)GlcNAc(b1-3)Gal(b1-4)GlcNAc(b1-3)Gal(b1-4)GlcNAc(b1-2)Man(a1-3)[Gal(b1-4)GlcNAc(b1-3)Gal(b1-4)GlcNAc(b1-3)Gal(b1-4)GlcNAc(b1-3)Gal(b1-4)GlcNAc(b1-3)Gal(b1-4)GlcNAc(b1-3)Gal(b1-4)GlcNAc(b1-2)Man(a1-6)]Man(b1-4)GlcNAc(b1-4)GlcNAc
# Summary of the method: as §1
# [20] = target: Gal(b1-4)GlcNAc(b1-6)GalNAc
# Summary of the method: as §1
# Gal3S(b1-4)Glc6S = target: Gal3S(b1-4)Glc6S
# Summary of the method: as §1
# Gal6S(b1-4)GlcNAc = target: Gal6S(b1-4)GlcNAc
# Summary of the method: as §1
# Gal6S(b1-4)GlcNAc6S = target: Gal6S(b1-4)GlcNAc6S
# Summary of the method: as §1
binder,measurement,setting,value
B1,glycan array binding signal (z-score),[1],-0.601
same,glycan array binding signal (z-score),[2],-0.087
same,glycan array binding signal (z-score),[3],0.241
same,glycan array binding signal (z-score),[4],-0.515
same,glycan array binding signal (z-score),[5],-0.323
same,glycan array binding signal (z-score),[6],-0.388
same,glycan array binding signal (z-score),[7],0.15
same,glycan array binding signal (z-score),Fuc(a1-4)GlcNAc,2.58
same,glycan array binding signal (z-score),Gal(a1-3)Gal,0.449
same,glycan array binding signal (z-score),[8],3.88
same,glycan array binding signal (z-score),[9],-0.129
same,glycan array binding signal (z-score),[10],-0.548
same,glycan array binding signal (z-score),[11],-0.425
same,glycan array binding signal (z-score),[12],-0.534
same,glycan array binding signal (z-score),[13],2.8
same,glycan array binding signal (z-score),[14],2.57
same,glycan array binding signal (z-score),[15],2.24
same,glycan array binding signal (z-score),[16],7.12
same,glycan array binding signal (z-score),[17],1.84
same,glycan array binding signal (z-score),[18],0.658
same,glycan array binding signal (z-score),[19],6.94
same,glycan array binding signal (z-score),[20],0.182
same,glycan array binding signal (z-score),Gal3S(b1-4)Glc6S,-0.337
same,glycan array binding signal (z-score),Gal6S(b1-4)GlcNAc,1.87
same,glycan array binding signal (z-score),Gal6S(b1-4)GlcNAc6S,-0.252
